Assay results taken from PubChem BioAssay AID1159580 (chemical genetic matrix, 2015).
The campaign covered roughly 5,500 compounds. About 2,000 (36%) were called active. About 18% were inconclusive and are not listed. Cut-off read from the data, not from the text of the source: active = normalized growth mostly below about 0.91 (no sharp cut-off); inconclusive = no clear call, values can overlap the other calls; inactive = mostly above about 0.92. The list shows a part of the results.

Experiment: chemical genetic growth profiling, strain panel (AID 1159580);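 note: tested at 20 µM; growth read once vehicle control cultures reached saturation at 30 °C; 1 = growth at the plate median or of vehicle wells; lower values mean less growth of the strain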
Conditions: growth OD
[1] = S. cerevisiae deletion strains, locus YAL013W, strain DEP1, active compounds read low
[2] = S. cerevisiae deletion strains, locus YBR229C, strain ROT2, active compounds read low
[3] = S. cerevisiae deletion strains, locus YDL101C, strain DUN1, active compounds read low
[4] = S. cerevisiae deletion strains, locus YDL134C, strain PPH21, active compounds read low
[5] = S. cerevisiae deletion strains, locus YDR150W, strain NUM1, active compounds read low
[6] = S. cerevisiae deletion strains, locus YEL061C, strain CIN8, active compounds read low
[7] = S. cerevisiae deletion strains, locus YGR078C, strain PAC10, active compounds read low
[8] = S. cerevisiae deletion strains, locus YHR030C, strain SLT2, active compounds read low
[9] = S. cerevisiae deletion strains, locus YHR087W, strain rtc3, active compounds read low
[10] = S. cerevisiae deletion strains, locus YJR043C, strain POL32, active compounds read low
[11] = S. cerevisiae deletion strains, locus YJR075W, strain HOC1, active compounds read low
[12] = S. cerevisiae deletion strains, locus YLR039C, strain RIC1, active compounds read low
[13] = S. cerevisiae deletion strains, locus YLR058C, strain SHM2 (second series), active compounds read low
[14] = S. cerevisiae deletion strains, locus YLR085C, strain ARP6, active compounds read low
[15] = S. cerevisiae deletion strains, locus YLR262C, strain YPT6, active compounds read low
[16] = S. cerevisiae deletion strains, locus YML094W, strain GIM5, active compounds read low
[17] = S. cerevisiae deletion strains, locus YMR219W, strain ESC1, active compounds read low
[18] = S. cerevisiae deletion strains, locus YMR263W, strain SAP30, active compounds read low
[19] = S. cerevisiae deletion strains, locus YNL153C, strain GIM3, active compounds read low
[20] = S. cerevisiae deletion strains, locus YNL298W, strain CLA4 (second series), active compounds read low
[21] = S. cerevisiae deletion strains, locus YNL322C, strain KRE1, active compounds read low
[22] = S. cerevisiae deletion strains, locus YNR030W, strain Alg12, active compounds read low
[23] = S. cerevisiae deletion strains, locus YOL006C, strain TOP1, active compounds read low
[24] = S. cerevisiae deletion strains, locus YPL055C, strain LGE1, active compounds read low
[25] = S. cerevisiae deletion strains, locus YPL241C, strain CIN2, active compounds read low
[26] = S. cerevisiae deletion strains, locus YPR135W, strain CTF4, active compounds read low
[27] = S. cerevisiae strains, strain wild type, active compounds read low
[28] = S. cerevisiae deletion strains, locus YMR307W, strain GAS1, active compounds read low

Measured: normalized growth

Cc1ccc(-c2csc(CC#N)n2)cc1C
active: [12] 0.774 | [15] 0.78
inactive: [1] 0.987 | [2] 0.961 | S. cerevisiae deletion strains, locus YCL061C, strain MRC1, active compounds read low 0.912 | [3] 0.963 | [4] 0.977 | [5] 0.989 | [6] 0.951 | [7] 0.951 | [8] 0.716 | [9] 0.97 | [10] 0.97 | [11] 0.914 | [13] 0.961 | [14] 0.823 | [16] 0.944 | [17] 0.961 | [18] 0.974 | [19] 0.929 | [20] 0.882 | [21] 0.962 | [22] 0.962 | [23] 0.758 | [24] 0.946 | [25] 0.859 | [26] 0.801 | [27] 0.969

S=c1nc2[nH]c3ccccc3c2n[nH]1
inactive: [1] 0.98 | [2] 0.982 | [3] 0.985 | [4] 0.973 | [5] 1.01 | [6] 1 | [7] 0.976 | [8] 0.962 | [9] 1.04 | [10] 0.974 | [11] 1 | [12] 0.996 | [13] 0.99 | [14] 0.927 | [15] 0.995 | [16] 0.978 | [17] 0.994 | [18] 1.03 | [19] 0.977 | [20] 0.944 | [21] 0.991 | [22] 0.972 | [23] 1 | [24] 1 | [25] 0.974 | [26] 0.916 | [27] 0.984

CNC(=O)[C@H]1O[C@@H](n2cnc3c(NCc4cccc(I)c4)ncnc32)C(O)[C@H]1O (stereo partly drawn)
inactive: S. cerevisiae deletion strains, locus YAL040C, strain CLN3, active compounds read low 0.988 | S. cerevisiae deletion strains, locus YCL061C, strain MRC1 (second series), active compounds read low 0.998 | S. cerevisiae deletion strains, locus YDR363W, strain ESC2, active compounds read low 1.01 | S. cerevisiae deletion strains, locus YER002W, strain NOP16, active compounds read low 0.993 | [7] 1.01 | [18] 0.999 | [28] 0.992 | S. cerevisiae deletion strains, locus YNL128W, strain TEP1, active compounds read low 0.994 | S. cerevisiae deletion strains, locus YNL175C, strain NOP13, active compounds read low 1.01 | S. cerevisiae deletion strains, locus YNL197C, strain WHI3, active compounds read low 0.998 | S. cerevisiae deletion strains, locus YNL224C, strain SQS1, active compounds read low 1.02 | [21] 0.992 | S. cerevisiae deletion strains, locus YOR083W, strain WHI5 (second series), active compounds read low 0.991 | [24] 1.01 | [25] 1

O=C(O)c1cncc(C#Cc2ccccc2)c1
inactive: [1] 0.982 | [2] 0.976 | [3] 0.991 | [4] 1.01 | [5] 1.01 | [6] 1 | [7] 0.957 | S. cerevisiae deletion strains, locus YGR229C, strain SMI1, active compounds read low 0.957 | [8] 0.956 | [9] 1 | [10] 0.957 | [11] 0.961 | [12] 0.976 | [13] 0.949 | [14] 1.04 | [15] 0.996 | [16] 1.02 | [17] 0.972 | [18] 0.981 | [28] 1.03 | [19] 0.931 | [20] 0.991 | [21] 0.971 | [22] 0.989 | [24] 1 | [25] 1.01 | [26] 0.935

O=C(Nc1cccc(C(F)(F)F)c1)c1cncc(C#Cc2ccccc2)c1
active: [8] 0.847
inactive: S. cerevisiae deletion strains, locus YAR019C, strain CDC15, active compounds read low 0.971 | S. cerevisiae deletion strains, locus YBL105C, strain PKC1, active compounds read low 0.98 | S. cerevisiae deletion strains, locus YBR135W, strain CKS1, active compounds read low 0.983 | S. cerevisiae deletion strains, locus YBR136W, strain MEC1, active compounds read low 0.982 | S. cerevisiae deletion strains, locus YBR160W, strain CDC28, active compounds read low 0.983 | S. cerevisiae deletion strains, locus YDL017W, strain CDC7, active compounds read low 0.983 | S. cerevisiae deletion strains, locus YDL028C, strain MPS1, active compounds read low 0.978 | [3] 0.987 | S. cerevisiae deletion strains, locus YDL108W, strain KIN28, active compounds read low 0.984 | S. cerevisiae deletion strains, locus YDL132W, strain cdc53, active compounds read low 0.983 | S. cerevisiae deletion strains, locus YDL214C, strain PRR2, active compounds read low 0.905 | S. cerevisiae deletion strains, locus YDR052C, strain DBF4, active compounds read low 0.983 | S. cerevisiae deletion strains, locus YDR054C, strain cdc34, active compounds read low 0.963 | S. cerevisiae deletion strains, locus YDR226W, strain ADK1, active compounds read low 0.973 | S. cerevisiae deletion strains, locus YDR477W, strain SNF1, active compounds read low 0.929 | S. cerevisiae deletion strains, locus YER123W, strain YCK3, active compounds read low 0.809 | S. cerevisiae deletion strains, locus YER133W, strain GLC7, active compounds read low 0.936 | S. cerevisiae deletion strains, locus YFL009W, strain cdc4, active compounds read low 0.968 | S. cerevisiae deletion strains, locus YFL029C, strain CAK1, active compounds read low 0.97 | S. cerevisiae deletion strains, locus YFR003C, strain YPI1, active compounds read low 0.983 | S. cerevisiae deletion strains, locus YFR019W, strain FAB1, active compounds read low 0.862 | S. cerevisiae deletion strains, locus YFR028C, strain CDC14, active compounds read low 0.969 | S. cerevisiae deletion strains, locus YGR040W, strain KSS1, active compounds read low 0.89 | S. cerevisiae deletion strains, locus YGR052W, strain FMP48, active compounds read low 0.977 | S. cerevisiae deletion strains, locus YGR092W, strain DBF2, active compounds read low 0.826 | S. cerevisiae deletion strains, locus YHR079C, strain IRE1, active compounds read low 0.854 | S. cerevisiae deletion strains, locus YHR082C, strain KSP1, active compounds read low 0.905 | S. cerevisiae deletion strains, locus YHR205W, strain SCH9, active compounds read low 0.776 | S. cerevisiae deletion strains, locus YIL147C, strain SLN1, active compounds read low 0.98 | S. cerevisiae deletion strains, locus YJL095W, strain BCK1, active compounds read low 0.903 | S. cerevisiae deletion strains, locus YJL128C, strain PBS2, active compounds read low 0.978 | S. cerevisiae deletion strains, locus YJL157C, strain FAR1, active compounds read low 0.878 | S. cerevisiae deletion strains, locus YJR016C, strain ILV3, active compounds read low 0.983 | S. cerevisiae deletion strains, locus YJR066W, strain TOR1 (second series), active compounds read low 0.905 | S. cerevisiae deletion strains, locus YJR066W, strain TOR1, active compounds read low 0.865 | S. cerevisiae deletion strains, locus YKL048C, strain ELM1, active compounds read low 0.877 | S. cerevisiae deletion strains, locus YKL067W, strain YNK1, active compounds read low 0.901 | S. cerevisiae deletion strains, locus YKL101W, strain HSL1, active compounds read low 0.883 | S. cerevisiae deletion strains, locus YKL193C, strain SDS22, active compounds read low 0.982 | S. cerevisiae deletion strains, locus YKL203C, strain TOR2, active compounds read low 0.937 | S. cerevisiae deletion strains, locus YLR113W, strain HOG1, active compounds read low 0.902 | S. cerevisiae deletion strains, locus YLR133W, strain CKI1, active compounds read low 0.868 | S. cerevisiae deletion strains, locus YLR403W, strain SFP1, active compounds read low 0.843 | S. cerevisiae deletion strains, locus YML070W, strain DAK1, active compounds read low 0.914 | S. cerevisiae deletion strains, locus YMR001C, strain CDC5, active compounds read low 0.98 | S. cerevisiae deletion strains, locus YMR205C, strain PFK2 (second series), active compounds read low 0.935 | S. cerevisiae deletion strains, locus YMR277W, strain FCP1, active compounds read low 0.975 | S. cerevisiae deletion strains, locus YNL006W, strain LST8, active compounds read low 0.981 | S. cerevisiae deletion strains, locus YNL020C, strain ARK1, active compounds read low 0.853 | S. cerevisiae deletion strains, locus YNL161W, strain CBK1, active compounds read low 0.985 | S. cerevisiae deletion strains, locus YNL183C, strain NPR1, active compounds read low 0.919 | S. cerevisiae deletion strains, locus YNL207W, strain RIO2, active compounds read low 0.99 | S. cerevisiae deletion strains, locus YNL222W, strain SSU72, active compounds read low 0.978 | S. cerevisiae deletion strains, locus YNL307C, strain MCK1 (second series), active compounds read low 0.77 | S. cerevisiae deletion strains, locus YOL078W, strain AVO1, active compounds read low 0.977 | S. cerevisiae deletion strains, locus YOL136C, strain PFK27, active compounds read low 0.899 | S. cerevisiae deletion strains, locus YOR061W, strain CKA2, active compounds read low 0.875 | S. cerevisiae deletion strains, locus YOR119C, strain RIO1, active compounds read low 0.977 | S. cerevisiae deletion strains, locus YOR231W, strain MKK1, active compounds read low 0.915 | S. cerevisiae deletion strains, locus YOR329C, strain SCD5, active compounds read low 0.981 | S. cerevisiae deletion strains, locus YPL031C, strain PHO85, active compounds read low 0.916 | S. cerevisiae deletion strains, locus YPL153C, strain RAD53, active compounds read low 0.921 | S. cerevisiae deletion strains, locus YPL204W, strain HRR25, active compounds read low 0.883 | S. cerevisiae deletion strains, locus YPL209C, strain IPL1, active compounds read low 0.988 | S. cerevisiae deletion strains, locus YPL256C, strain CLN2, active compounds read low 0.897 | S. cerevisiae deletion strains, locus YPR025C, strain CCL1, active compounds read low 0.977 | S. cerevisiae deletion strains, locus YPR106W, strain ISR1, active compounds read low 0.977 | S. cerevisiae deletion strains, locus YPR111W, strain DBF20, active compounds read low 0.964 | S. cerevisiae deletion strains, strain NNK1, active compounds read low 0.974 | S. cerevisiae deletion strains, strain TSCII, active compounds read low 0.989
